From PubChem BioAssay
Active and inactive are the calls of the source.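 How the source made its calls, unless noted: active means visually confirmed hit in the image check and inhibition above 20%; inconclusive means visually confirmed hit but inhibition not above 20%; inactive means no visual hit in the image check.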

Experiments:
[1] = inhibitors of TNFa-induced NFkB p65 translocation, primary screen, imaging, HUVEC, MLSMR starter and 10KST1 sets (AID 438;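 active means inhibition above 20% together with a positive visual image hit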;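 further: compound added about 3h40 before a 20 min TNFalpha stimulation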;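 on inhibition: signal is the nuclear over cytoplasmic p65 intensity ratio per well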); conditions: HUVEC TNFa-induced p65 nuclear translocation; cell count: measured here: nuclei count (cytotoxicity indicator), at 2.08 µM; inhibition: at 2 µM, stronger effect = higher value, 0% TNFa-plus-vehicle, 100% no-TNFa wells
[2] = inhibitors of mutant huntingtin aggregation, primary screen, imaging, exon1htt(103Q)mCFP cells, high-content imaging (AID 483;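 active means visual image review flags a hit and inhibition of aggregation exceeds 20%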;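 further: compound exposure lasted 3 days before fixation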;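 on nuclei count: percent of the per-plate median nuclei count of sample wells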); conditions: exon1htt(103Q)mCFP cell line, aggregate imaging, at 2 µM; inhibition of aggregation: stronger effect = higher value; nuclei count: measured here: cell count, toxicity
[3] = inhibitors of E-selectin induction by TNFa, primary screen, imaging, HUVEC, immunofluorescence, MLSMR starter and 10KST1 sets (AID 487); conditions: HUVEC TNFalpha-induced E-selectin immunofluorescence imaging, at 2 µM; inhibition: stronger effect = higher value; nuclei count: measured here: cell number, toxicity;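 on inhibition: signal is fraction of cell area covered by stained E-selectin grains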;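 on nuclei count: 100% = median nuclei count of all wells on the same plate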
[4] = molecular target: Voltage-gated potassium channel subunit beta-2 (Rattus norvegicus) (UniProt P62483); test: KvBeta enzyme negative modulators, primary screen, biochemical, NADPH fluorescence (AID 622;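 active means fluorescence slope higher than the sample average by over 3 SD, cut at about -0.22 in these data, passing the limit was not always enough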;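 further: slope of raw intensity against log time taken from 70 to 1610 s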); conditions: recombinant KvBeta, 4-cyanobenzaldehyde reduction, at 10 µM, stronger effect = higher value
[5] = molecular target: Voltage-gated potassium channel subunit beta-2 (Rattus norvegicus) (UniProt P62483); test: KvBeta positive modulators, primary screen, biochemical, NADPH fluorescence (AID 623;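 active means NADPH fluorescence slope more negative than the mean of all samples by about 3 SD, 99.7% confidence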;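 further: fluorescence intensity change per second fitted from 20 to 320 s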); conditions: Recombinant KvBeta, NADPH fluorescence decrease slope, 10 min; at 10 µM; stronger effect = lower value
[6] = molecular target: Alpha-2C adrenergic receptor (Homo sapiens) (UniProt P18825); test: modulators of alpha2C/GIRK thallium flux, primary screen, cell-based, HEK293 alpha2C/GIRK1/2 (AID 624;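 active means fluorescence slope after compound addition differing from the mean of all screened samples at 99.7% confidence, in either direction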;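 further: slope of fluorescence ratio to pre-addition baseline per second over 15 to 24 s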); conditions: thallium flux BTC fluorescence, at 10 µM, actives lie on both sides
[7] = inhibitors of Sendai virus-induced IRF3 signaling, primary screen, TLR/RLR signaling modifier project, cell-based, Sendai virus stimulus, luciferase, 10K MLSCN set (AID 602276;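 active means inhibition at or above 50% at 10 µM; inactive means inhibition below 50%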;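 further: firefly luciferase from ISG56 promoter only with Renilla not read in this screen; 0% = Sendai virus plus DMSO and 100% = medium plus DMSO without virus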); conditions: HEK293 RL24 IRF3 luciferase reporter, at 10 µM, stronger effect = higher value
[8] = inhibitors of poly I:C-induced TLR3 signaling, primary screen, cell-based, poly I:C stimulus, luciferase, 10K MLSCN set (AID 602277;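 active means inhibition of the reporter signal at or above 50%; inactive means inhibition below 50%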); conditions: HEK293-TLR3 RL24 IRF3 luciferase reporter, at 10 µM, stronger effect = higher value

Voltage-gated potassium channel subunit beta-2 (Rattus norvegicus), sequence (P62483 whole entry, looked up): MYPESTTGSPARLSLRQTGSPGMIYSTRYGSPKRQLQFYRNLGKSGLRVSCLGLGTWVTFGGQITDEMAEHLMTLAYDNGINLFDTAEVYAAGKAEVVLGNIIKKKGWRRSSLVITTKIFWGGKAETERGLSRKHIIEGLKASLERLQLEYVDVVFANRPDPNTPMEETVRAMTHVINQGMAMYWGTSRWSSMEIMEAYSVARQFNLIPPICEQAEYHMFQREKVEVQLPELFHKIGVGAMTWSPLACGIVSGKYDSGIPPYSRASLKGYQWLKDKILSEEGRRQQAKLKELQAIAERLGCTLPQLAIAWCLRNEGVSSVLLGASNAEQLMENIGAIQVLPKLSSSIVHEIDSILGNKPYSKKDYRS
Alpha-2C adrenergic receptor (Homo sapiens), sequence (P18825 whole entry, looked up): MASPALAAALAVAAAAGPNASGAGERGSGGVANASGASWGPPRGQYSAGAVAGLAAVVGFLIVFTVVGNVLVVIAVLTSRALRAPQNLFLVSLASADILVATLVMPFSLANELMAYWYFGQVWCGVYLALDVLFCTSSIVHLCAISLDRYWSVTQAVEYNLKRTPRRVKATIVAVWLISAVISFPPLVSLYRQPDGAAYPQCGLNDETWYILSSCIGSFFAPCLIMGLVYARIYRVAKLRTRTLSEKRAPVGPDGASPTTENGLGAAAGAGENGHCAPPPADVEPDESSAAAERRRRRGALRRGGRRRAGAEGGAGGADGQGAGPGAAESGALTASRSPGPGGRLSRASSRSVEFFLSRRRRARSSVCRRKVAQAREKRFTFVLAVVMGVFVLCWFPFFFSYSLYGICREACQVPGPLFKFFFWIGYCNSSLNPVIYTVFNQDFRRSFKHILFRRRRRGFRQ

Structure (SMILES) | cell count [1] | inhibition [1] | inhibition of aggregation [2] | nuclei count [2] [%] | inhibition [3] | nuclei count [3] [%] | fluorescence slope [4] | NADPH fluorescence slope [5] | slope [6] | inhibition [7] | inhibition [8]
CCCn1c(SCC(=O)Nc2ccccc2C(=O)OCC)nc2c1c(=O)n(C)c(=O)n2C | 225 | -9.1% (inactive) | -9.7% (inactive) | 95.2 | -4.8% (inactive) | 77.3 | -0.402 (inactive) | -3.8e-05 (inactive) | 0.00524 (inactive) | 4.88% (inactive) | 5.62% (inactive)
CCCCCc1c(C)nc(Nc2nc(C)c3cc(OC)ccc3n2)[nH]c1=O | 411 | 5% (inactive) | 7.6% (inactive) | 84.7 | 9.5% (inactive) | 98 | -0.598 (inactive) | 1.7e-05 (inactive) | 0.00896 (inactive) | 12.6% (inactive) | -6.69% (inactive)
CCOC(=O)N1CCN(C(=O)CSc2ncnc3ccccc23)CC1 | 747 | -1.6% (inactive) | -8.8% (inactive) | 120 | -10.3% (inactive) | 115 | -0.525 (inactive) | -2.4e-05 (inactive) | 0.00632 (inactive) | 1.11% (inactive) | -8.53% (inactive)
O=C(O)COc1ccc(S(=O)(=O)NCCc2ccccc2)cc1 | 596 | -0.8% (inactive) | 20.5% (inactive) | 81.4 | -54.3% (inactive) | 119 | -0.543 (inactive) | -6.9e-05 (inactive) | 0.00764 (inactive) | 13% (inactive) | 24.1% (inactive)
Nc1nnc(C(=O)c2ccccc2N)s1 | 384 | -5.3% (inactive) | -21% (inactive) | 99.9 | -41.8% (inactive) | 106 | -0.438 (inactive) | -0.000136 (inactive) | 0.00502 (inactive) | -1.19% (inactive) | -4.86% (inactive)
CCCCSCCCNC(=O)CS(=O)Cc1nc(-c2cccc(C)c2)oc1C (centres undefined) | 527 | -9.6% (inactive) | -1.1% (inactive) | 107 | -27.5% (inactive) | 113 | -0.308 (inactive) | 1.3e-05 (inactive) | -0.000762 (active) | 10.8% (inactive) | 10.7% (inactive)
CC(C)OC(=O)CSc1nnc(-c2ccccn2)n1-c1ccccc1 | 306 | 1.6% (inactive) | -8.2% (inactive) | 102 | -11.2% (inactive) | 99.6 | -0.429 (inactive) | -7.9e-05 (inactive) | 0.00479 (inactive) | 4.23% (inactive) | 6.06% (inactive)
CC(C)OC(=O)c1cccc(C(=O)O)n1 | 441 | 4.6% (inactive) | -5.9% (inactive) | 92.5 | -285% (inactive) | 110 | -0.495 (inactive) | -2.4e-05 (inactive) | 0.00557 (inactive) | 11.6% (inactive) | 12.7% (inactive)
Cc1cc(Cl)c(S(=O)(=O)Nc2ccc3c(c2)OCCO3)cc1OCC(N)=O | 526 | 1.8% (inactive) | -7.1% (inactive) | 106 | -79.1% (inactive) | 113 | -0.516 (inactive) | 1.1e-05 (inactive) | 0.00485 (inactive) | 32.8% (inactive) | 30.7% (inactive)
O=C1c2ccccc2S(=O)(=O)N1Cc1nnc(-c2ccccc2Br)o1 | 536 | -4.9% (inactive) | -9.2% (inactive) | 106 | 51.8% (active) | 99.5 | -0.488 (inactive) | -6e-05 (inactive) | 0.00709 (inactive) | 16.6% (inactive) | 20.8% (inactive)
COc1ccc(S(=O)(=O)C(C#N)c2nc3ccccc3nc2N2CCCC(C)C2)cc1 (centres undefined) | 714 | -5% (inactive) | -12.7% (inactive) | 92.2 | 16% (inactive) | 113 | -0.417 (inactive) | 7.1e-06 (inactive) | 0.00445 (inactive) | 13% (inactive) | 0.928% (inactive)
CCOC(=O)C1=C(C)NC(C)=C(C(=O)OCC)C1C(=O)OC1CCOC1=O (centres undefined) | 653 | -4.7% (inactive) | 5.7% (inactive) | 112 | -121% (inactive) | 103 | -0.587 (inactive) | -2.6e-05 (inactive) | 0.00602 (inactive) | 9.93% (inactive) | 20% (inactive)
COc1ccc(CCNc2oc(COc3ccc(F)cc3)nc2C#N)cc1 | 407 | -9.8% (inactive) | 8.7% (inactive) | 88.8 | 17% (inactive) | 74.8 | -0.608 (inactive) | -3.3e-06 (inactive) | 0.00681 (inactive) | 15.6% (inactive) | 23.5% (inactive)
CCC1CCCCN1C(=O)CSc1nnc(-c2ccc(OC)cc2)o1 (centres undefined) | 599 | -4.4% (inactive) | 20.5% (inactive) | 96.8 | -27.4% (inactive) | 113 | -0.539 (inactive) | 3e-05 (inactive) | 0.0067 (inactive) | -5.53% (inactive) | -21.5% (inactive)
